The values that follow come from PubChem BioAssay (NCI).

This is part of a sample that, as a whole, favours compounds with a hit. Of some 83,000 tested, about 20% had one in any assay.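 Testing used 96-well plates and a 48-hour single-concentration exposure. Example: -40 means 40% of the starting cells died.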 Values without a mark were called inactive. Calls of active or inactive are those of the source. Rule for the calls: active = growth percent below 10; inactive = the rest.

For the assay, the system named is HL-60(TB) leukemia. Kind of assay: NCI-60 one-dose screen, 48 h (100 = growth as untreated, 0 = no growth, -100 = all killed). As to conditions: 10 µM unless noted.
For `Ic1ccc(OCCCCn2ccnc2)cc1`, the growth is 3.58% (active).
With `O=c1oc2c3ccc4cnccc4c3[nH]c2c2ccccc12`, the growth was 27.1%.
As for `O=[N+]([O-])c1ccc(-c2cc3c(Nc4ccc(OCc5cccc(Cl)c5)c(Cl)c4)ncnc3s2)cc1`, the growth is 44.2%.
Turning to `COc1ccc2c(c1)c(=O)oc1c(C)c(OCC(C)=O)ccc12`, the growth was 110%.
As for `COc1ccccc1OCC(=O)Nc1sc2c(c1C(N)=O)CCC2`, the figure is 50.1%; as for `CC1(O)OC(COc2ccc(Cl)cc2)COC1O` (stereo not given), 105%.
`O=C(CCl)n1nnnc1Cc1ccccc1`: the growth was 83.5%.
As to `CCCCCCCCO`, the growth was 93.8%.
As for `O=C1/C(=C/c2ccc(Cl)c(Cl)c2)CN(C(=O)CCN2CCC(=NO)CC2)C/C1=C\c1ccc(Cl)c(Cl)c1`, the figure is -16% (active); as for `Cc1nn(-c2ccc(F)cc2)c2ncnc(Oc3ccc(NC(=O)Nc4ccc(Cl)c(C(F)(F)F)c4)cc3)c12`, 99%; as for `Cc1ccc(-c2cc(C(=O)Nc3ccc(S(=O)(=O)N4CCCCC4)cc3)[nH]n2)c(O)c1`, 48.7%.
Take `CCc1ccc(-c2cn3ccnc3c(-c3ccc4ncn(Cc5ccccc5)c4c3)n2)cc1`: the growth was 60.4%.
For `CCCCCC(C)(CC(=O)O)CC(=O)O`, the growth is 90.5%.
On to `CCOC(=O)c1cc2c(n1Cc1cc(OC)c(OC)c(OC)c1)-c1nc(N)sc1CCC2`, for which the growth is 13.2%.
`C=CCn1c(SCC(=O)Nc2ccc(C(=O)/C=C/c3cc(OC)c(OC)c(OC)c3)cc2)nnc1-c1cc(-c2ccc(S(N)(=O)=O)cc2)nc2ccccc12`: the growth was 57.5%.
As for `Cc1cc(C)c([I+]c2c(C)cc(C)cc2C)c(C)c1`, the growth is -64.3% (active).
For `COc1cc(-c2nc3ccc(C)cc3[nH]2)ccc1OCC(=O)N=Nc1c(O)[nH]c2ccccc12`, the growth was -34.3% (active).
As to `CC[C@H](Nc1nc(N)nc(C)c1C#N)c1nc2cccc(CN(C)c3ncc(C(=O)NO)cn3)c2c(=O)n1-c1ccccc1`, the growth was 0.763% (active).
Under `COc1cc2nc(-c3ccc(C(F)(F)F)cc3)cc(OCCCN3CCOCC3)c2cc1OC` stands 32.5%; under `O=c1[nH]ccc2c(S(=O)(=O)N3CCCNCC3)cccc12`, 87.1%.
Under `C=C1C(=O)C2CCC1C2` (stereo not given) stands 95.9%; under `Cc1nc2cc(-n3c(-c4ccc(F)cc4)nc4ccccc4c3=O)ccc2n1Cc1ccccc1`, 57.7%.
In the case of `CC(=O)Nc1ccc(C(=O)/C=C/c2ccccc2)cc1`, the growth is 53.9%.
Regarding `Cc1cc(N/N=C/c2ccccn2)nc2ccccc12`, the growth is -12.8% (active).
Under `NS(=O)(=O)c1ccc(CCN=C=S)cc1` stands -2.31% (active).
On to `N#CC1=C(N)Oc2c(c(=O)[nH]c3ccc(Cl)cc23)C12C(=O)c1ccccc1C2=O`, for which the growth is 99.8%.
On to `O=[N+]([O-])c1ccc(Oc2cc(Cl)c(Cl)cc2Cl)c(C(F)(F)F)c1`, for which the growth is 104%.
In the case of `COc1ccc(C2C=C(c3ccc(OC)c(OC)c3)N=C3SC=CN32)c(Br)c1` (stereo not given), the growth was 57.6%.
As for `CC1(C)CN(c2cnc(C(=O)Nc3cc(F)cc4cccnc34)cn2)CCN1`, the figure is 11.7%.
As to `O=C(OCc1ccc2c(Cl)cc(Cl)c(O)c2n1)N1CCNCC1`, the growth was 64.5%.
For the compound `COc1ccc(/C=C\c2cc(OC)c(OC)c(OC)c2)cc1OCC(=O)Nc1nc2ccccc2s1`, the growth is 18.7%.
In the case of `ClC1=C(Cl)C(=C2C(Cl)=C(Cl)C(Cl)=C2Cl)C(Cl)=C1Cl`, the growth is 77.7%.
For the compound `COc1cc(C(=O)n2nc(NCCCc3ccccc3)c3cc(N)ccc32)cc(OC)c1OC`, the growth is 69.5%.
Under `COc1cccc(CC(C)=C(c2ccc(OCCCN(C)C)cc2)c2ccc(OCCCN(C)C)cc2)c1` stands -68% (active); under `COC(=O)Nc1nc2ccc(S(=O)c3ccccc3)cc2[nH]1` (stereo not given), 22.7%.
As for `CC/C=C(\C)C(CCC)(CN=O)C(=O)OCC` (stereo not given), the figure is 110%; as for `Cc1nc2c(c(-c3ccccc3)n1)Cc1c(ccc3ccccc13)O2`, 103%; as for `O=C(CN1CCN(c2ccccc2)CC1)N1CCN(c2nnc(-c3ccc(Cl)cc3)c(-c3ccc(Cl)cc3)n2)CC1`, -40.7% (active).
Under `O=C1Nc2ccccc2/C1=N/N1C(=O)CN(CCCl)C1=O` stands 96.3%; under `O=C1CSC(=S)N1/N=C/c1ccc(Cl)s1`, 91%.
